Key:
Assay in all cases: log2 ratio of Biotin-Ahx-Ub-VS probe labelling (fragment/DMSO); higher = less target engagement (more negative = stronger competition), active = hit call of the paper (q ≤ 0.05, log2 ratio ≤ -1)
Settings in all cases: compound concentration: 200 uM; treatment time: 3 h
[1] = biological target: USP9X (UniProt Q93008)
Method in brief: (§1)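 HEK293T lysate (495 µg per sample, in Tris/CHAPS/IGEPAL buffer with protease inhibitors) was treated in triplicate with fragment at 200 µM or with DMSO for 3 h. It was then treated with Biotin-Ahx-Ub-VS (0.5 µM final) for 1 h. Labelled DUBs were NeutrAvidin-enriched, digested with LysC and trypsin, and run by diaPASEF LC-MS/MS. Spectronaut label-free quantities were global-median-normalised. Values are average log2 ratios fragment/DMSO by unpaired t-test, using proteins with ≥2 unique peptides.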

[2] = biological target: UniProt O00487
Method in brief: as §1

[3] = biological target: UniProt O00507
Method in brief: as §1

[4] = biological target: UniProt P51784
Method in brief: as §1

[5] = biological target: T1, UniProt Q5T2D3
T1 sequence (whole entry): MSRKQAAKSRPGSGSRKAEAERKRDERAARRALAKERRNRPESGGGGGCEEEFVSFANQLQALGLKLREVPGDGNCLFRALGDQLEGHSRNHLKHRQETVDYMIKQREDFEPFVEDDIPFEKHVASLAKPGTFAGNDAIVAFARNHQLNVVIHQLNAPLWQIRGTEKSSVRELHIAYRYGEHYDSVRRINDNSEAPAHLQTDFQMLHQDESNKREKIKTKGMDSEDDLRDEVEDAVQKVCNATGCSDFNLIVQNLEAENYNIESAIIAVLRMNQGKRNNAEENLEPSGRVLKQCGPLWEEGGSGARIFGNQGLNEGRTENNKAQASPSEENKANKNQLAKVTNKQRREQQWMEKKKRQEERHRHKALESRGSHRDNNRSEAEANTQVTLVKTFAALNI
Method in brief: as §1

[6] = biological target: T2, UniProt Q8TE49
T2 sequence (whole entry): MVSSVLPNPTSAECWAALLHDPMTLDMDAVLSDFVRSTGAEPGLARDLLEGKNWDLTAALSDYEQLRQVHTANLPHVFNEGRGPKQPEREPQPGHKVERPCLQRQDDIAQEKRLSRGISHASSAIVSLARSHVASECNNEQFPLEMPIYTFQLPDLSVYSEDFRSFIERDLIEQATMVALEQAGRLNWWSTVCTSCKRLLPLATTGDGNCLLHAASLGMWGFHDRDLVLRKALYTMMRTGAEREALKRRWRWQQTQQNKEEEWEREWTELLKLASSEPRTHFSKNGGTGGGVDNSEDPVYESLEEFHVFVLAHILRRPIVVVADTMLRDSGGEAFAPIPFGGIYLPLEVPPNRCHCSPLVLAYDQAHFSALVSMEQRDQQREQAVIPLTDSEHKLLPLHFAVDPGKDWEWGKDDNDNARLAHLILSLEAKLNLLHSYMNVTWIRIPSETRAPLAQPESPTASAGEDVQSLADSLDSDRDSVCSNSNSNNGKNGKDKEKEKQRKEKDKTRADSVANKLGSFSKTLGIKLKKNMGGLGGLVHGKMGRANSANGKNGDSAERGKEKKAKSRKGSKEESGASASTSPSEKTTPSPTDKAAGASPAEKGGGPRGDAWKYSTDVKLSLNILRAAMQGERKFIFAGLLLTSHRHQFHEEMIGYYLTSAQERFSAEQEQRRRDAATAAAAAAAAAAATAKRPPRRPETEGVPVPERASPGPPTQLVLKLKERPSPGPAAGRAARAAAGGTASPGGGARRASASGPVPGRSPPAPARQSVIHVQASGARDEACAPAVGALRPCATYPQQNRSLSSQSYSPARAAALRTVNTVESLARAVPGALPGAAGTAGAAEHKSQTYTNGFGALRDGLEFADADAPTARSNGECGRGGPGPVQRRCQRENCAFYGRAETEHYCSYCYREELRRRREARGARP
Method in brief: as §1

[7] = biological target: T3, UniProt Q9P2H5
T3 sequence (whole entry): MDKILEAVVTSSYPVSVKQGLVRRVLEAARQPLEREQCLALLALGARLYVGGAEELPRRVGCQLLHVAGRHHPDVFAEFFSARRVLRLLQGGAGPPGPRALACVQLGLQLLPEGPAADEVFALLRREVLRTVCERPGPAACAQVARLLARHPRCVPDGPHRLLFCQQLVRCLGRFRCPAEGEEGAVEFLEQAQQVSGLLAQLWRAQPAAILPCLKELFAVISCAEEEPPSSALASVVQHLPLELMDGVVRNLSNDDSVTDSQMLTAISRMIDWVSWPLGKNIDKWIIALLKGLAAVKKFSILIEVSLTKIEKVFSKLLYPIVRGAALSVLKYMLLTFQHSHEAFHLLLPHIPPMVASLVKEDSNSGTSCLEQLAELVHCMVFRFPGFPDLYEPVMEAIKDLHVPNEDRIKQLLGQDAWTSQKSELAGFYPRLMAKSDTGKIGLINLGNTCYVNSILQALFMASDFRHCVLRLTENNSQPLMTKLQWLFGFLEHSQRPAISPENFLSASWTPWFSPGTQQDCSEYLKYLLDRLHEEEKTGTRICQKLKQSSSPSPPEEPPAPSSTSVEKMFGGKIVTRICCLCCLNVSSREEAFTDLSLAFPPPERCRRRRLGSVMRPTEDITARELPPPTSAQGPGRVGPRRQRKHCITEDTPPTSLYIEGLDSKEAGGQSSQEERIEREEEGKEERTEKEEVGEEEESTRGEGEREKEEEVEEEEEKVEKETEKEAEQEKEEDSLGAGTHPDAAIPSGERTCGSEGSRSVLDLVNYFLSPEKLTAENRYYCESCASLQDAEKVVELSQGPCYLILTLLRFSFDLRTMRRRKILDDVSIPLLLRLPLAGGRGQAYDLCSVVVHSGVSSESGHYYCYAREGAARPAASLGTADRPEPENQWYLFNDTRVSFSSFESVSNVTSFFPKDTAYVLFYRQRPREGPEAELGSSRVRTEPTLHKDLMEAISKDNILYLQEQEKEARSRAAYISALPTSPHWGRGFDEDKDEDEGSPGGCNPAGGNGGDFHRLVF
Method in brief: as §1

[8] = biological target: T4, UniProt Q9UGI0
T4 sequence (whole entry): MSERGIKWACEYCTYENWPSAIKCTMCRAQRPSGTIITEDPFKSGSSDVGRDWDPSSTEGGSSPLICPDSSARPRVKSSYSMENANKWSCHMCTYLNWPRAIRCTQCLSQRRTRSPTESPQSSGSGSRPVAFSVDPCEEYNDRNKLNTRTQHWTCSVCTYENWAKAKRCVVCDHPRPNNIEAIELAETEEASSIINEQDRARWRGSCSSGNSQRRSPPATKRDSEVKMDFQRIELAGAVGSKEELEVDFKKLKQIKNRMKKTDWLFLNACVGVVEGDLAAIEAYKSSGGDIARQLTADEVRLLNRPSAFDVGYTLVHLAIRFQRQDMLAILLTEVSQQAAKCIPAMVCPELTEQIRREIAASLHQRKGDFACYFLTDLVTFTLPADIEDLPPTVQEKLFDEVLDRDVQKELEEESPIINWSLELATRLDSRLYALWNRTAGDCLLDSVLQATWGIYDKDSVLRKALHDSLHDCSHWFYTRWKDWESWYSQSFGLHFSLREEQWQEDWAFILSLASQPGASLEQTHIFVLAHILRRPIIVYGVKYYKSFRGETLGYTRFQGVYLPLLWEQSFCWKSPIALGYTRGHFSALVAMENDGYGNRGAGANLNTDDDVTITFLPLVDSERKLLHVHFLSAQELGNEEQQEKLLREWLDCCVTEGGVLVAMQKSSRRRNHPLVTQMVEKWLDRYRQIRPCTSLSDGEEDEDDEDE
Method in brief: as §1

[9] = biological target: T5, YOD1 (UniProt Q5VVQ6)
T5 sequence (whole entry): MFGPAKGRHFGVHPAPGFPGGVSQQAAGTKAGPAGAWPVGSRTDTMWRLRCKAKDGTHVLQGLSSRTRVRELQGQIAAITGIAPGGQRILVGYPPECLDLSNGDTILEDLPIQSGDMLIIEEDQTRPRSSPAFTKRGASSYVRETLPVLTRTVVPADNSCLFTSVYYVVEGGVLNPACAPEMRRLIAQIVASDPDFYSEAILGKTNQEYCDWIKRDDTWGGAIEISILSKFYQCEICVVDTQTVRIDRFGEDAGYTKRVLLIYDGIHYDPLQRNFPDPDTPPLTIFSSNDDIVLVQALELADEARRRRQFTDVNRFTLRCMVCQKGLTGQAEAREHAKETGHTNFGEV
Method in brief: as §1

Measured: log2 ratio of Biotin-Ahx-Ub-VS probe labelling

UniProt O00507, sequence (O00507 whole entry): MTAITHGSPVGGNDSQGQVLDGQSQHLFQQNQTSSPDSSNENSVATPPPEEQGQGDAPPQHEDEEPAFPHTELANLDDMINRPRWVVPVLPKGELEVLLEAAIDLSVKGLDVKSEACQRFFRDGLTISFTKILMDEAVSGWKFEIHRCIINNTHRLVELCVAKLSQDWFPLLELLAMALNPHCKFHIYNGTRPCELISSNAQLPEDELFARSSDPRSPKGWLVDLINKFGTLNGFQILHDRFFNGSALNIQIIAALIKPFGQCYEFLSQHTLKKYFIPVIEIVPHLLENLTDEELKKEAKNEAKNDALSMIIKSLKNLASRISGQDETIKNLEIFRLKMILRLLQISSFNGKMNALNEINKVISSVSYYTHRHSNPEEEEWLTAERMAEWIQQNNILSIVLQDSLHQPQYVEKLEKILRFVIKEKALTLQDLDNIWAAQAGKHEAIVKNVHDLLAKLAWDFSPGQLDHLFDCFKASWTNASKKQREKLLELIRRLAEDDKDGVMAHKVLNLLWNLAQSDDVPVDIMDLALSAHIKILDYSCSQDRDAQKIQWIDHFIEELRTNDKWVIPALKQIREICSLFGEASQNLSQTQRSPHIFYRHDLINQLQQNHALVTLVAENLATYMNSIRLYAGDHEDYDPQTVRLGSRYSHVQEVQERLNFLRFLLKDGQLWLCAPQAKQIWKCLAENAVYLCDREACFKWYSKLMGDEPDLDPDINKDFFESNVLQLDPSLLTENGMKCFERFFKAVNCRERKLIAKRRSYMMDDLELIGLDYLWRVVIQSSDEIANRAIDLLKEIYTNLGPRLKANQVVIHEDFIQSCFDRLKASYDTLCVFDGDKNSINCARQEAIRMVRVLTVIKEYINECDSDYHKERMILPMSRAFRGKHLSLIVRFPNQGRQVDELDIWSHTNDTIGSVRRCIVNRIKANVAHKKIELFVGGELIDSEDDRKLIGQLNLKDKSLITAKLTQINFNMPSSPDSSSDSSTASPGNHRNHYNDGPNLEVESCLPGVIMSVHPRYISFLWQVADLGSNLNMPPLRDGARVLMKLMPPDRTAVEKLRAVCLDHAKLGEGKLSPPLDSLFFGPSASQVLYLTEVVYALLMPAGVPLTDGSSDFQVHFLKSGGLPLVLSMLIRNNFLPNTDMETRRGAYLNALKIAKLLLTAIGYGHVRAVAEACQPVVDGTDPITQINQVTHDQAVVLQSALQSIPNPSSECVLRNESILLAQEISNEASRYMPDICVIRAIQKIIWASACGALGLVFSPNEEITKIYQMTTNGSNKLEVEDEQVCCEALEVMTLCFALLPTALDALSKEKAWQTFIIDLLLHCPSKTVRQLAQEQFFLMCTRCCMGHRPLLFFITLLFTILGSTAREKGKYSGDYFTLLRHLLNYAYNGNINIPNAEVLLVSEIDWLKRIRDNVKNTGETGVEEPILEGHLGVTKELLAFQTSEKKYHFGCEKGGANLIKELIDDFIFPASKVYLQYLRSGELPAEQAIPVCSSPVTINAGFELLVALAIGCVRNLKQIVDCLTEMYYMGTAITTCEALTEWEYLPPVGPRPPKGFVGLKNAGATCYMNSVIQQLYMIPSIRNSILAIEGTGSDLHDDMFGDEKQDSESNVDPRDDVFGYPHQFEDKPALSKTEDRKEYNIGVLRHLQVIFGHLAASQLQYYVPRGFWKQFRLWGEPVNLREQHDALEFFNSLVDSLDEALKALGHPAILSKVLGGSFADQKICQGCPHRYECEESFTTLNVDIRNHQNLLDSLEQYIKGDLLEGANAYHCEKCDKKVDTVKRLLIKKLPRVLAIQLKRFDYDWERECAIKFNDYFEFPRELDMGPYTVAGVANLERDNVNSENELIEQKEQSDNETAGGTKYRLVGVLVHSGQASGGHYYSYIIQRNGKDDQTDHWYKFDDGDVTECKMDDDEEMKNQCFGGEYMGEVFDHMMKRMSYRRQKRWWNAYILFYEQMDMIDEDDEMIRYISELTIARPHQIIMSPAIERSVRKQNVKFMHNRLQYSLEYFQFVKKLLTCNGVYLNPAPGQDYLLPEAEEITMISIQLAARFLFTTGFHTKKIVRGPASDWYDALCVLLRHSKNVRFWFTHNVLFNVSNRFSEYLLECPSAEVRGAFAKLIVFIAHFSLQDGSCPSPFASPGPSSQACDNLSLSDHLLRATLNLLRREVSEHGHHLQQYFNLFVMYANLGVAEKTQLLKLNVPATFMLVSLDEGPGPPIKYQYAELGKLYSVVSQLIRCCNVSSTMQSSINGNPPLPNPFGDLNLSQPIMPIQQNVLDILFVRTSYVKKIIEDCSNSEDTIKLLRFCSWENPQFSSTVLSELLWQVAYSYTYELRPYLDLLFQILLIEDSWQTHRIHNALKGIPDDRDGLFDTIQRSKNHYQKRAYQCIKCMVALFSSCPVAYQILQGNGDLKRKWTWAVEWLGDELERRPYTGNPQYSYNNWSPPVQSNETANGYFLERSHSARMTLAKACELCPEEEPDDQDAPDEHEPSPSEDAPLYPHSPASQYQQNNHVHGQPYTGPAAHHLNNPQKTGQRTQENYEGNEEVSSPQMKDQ
USP9X, sequence (Q93008 whole entry, the tested form may be a part): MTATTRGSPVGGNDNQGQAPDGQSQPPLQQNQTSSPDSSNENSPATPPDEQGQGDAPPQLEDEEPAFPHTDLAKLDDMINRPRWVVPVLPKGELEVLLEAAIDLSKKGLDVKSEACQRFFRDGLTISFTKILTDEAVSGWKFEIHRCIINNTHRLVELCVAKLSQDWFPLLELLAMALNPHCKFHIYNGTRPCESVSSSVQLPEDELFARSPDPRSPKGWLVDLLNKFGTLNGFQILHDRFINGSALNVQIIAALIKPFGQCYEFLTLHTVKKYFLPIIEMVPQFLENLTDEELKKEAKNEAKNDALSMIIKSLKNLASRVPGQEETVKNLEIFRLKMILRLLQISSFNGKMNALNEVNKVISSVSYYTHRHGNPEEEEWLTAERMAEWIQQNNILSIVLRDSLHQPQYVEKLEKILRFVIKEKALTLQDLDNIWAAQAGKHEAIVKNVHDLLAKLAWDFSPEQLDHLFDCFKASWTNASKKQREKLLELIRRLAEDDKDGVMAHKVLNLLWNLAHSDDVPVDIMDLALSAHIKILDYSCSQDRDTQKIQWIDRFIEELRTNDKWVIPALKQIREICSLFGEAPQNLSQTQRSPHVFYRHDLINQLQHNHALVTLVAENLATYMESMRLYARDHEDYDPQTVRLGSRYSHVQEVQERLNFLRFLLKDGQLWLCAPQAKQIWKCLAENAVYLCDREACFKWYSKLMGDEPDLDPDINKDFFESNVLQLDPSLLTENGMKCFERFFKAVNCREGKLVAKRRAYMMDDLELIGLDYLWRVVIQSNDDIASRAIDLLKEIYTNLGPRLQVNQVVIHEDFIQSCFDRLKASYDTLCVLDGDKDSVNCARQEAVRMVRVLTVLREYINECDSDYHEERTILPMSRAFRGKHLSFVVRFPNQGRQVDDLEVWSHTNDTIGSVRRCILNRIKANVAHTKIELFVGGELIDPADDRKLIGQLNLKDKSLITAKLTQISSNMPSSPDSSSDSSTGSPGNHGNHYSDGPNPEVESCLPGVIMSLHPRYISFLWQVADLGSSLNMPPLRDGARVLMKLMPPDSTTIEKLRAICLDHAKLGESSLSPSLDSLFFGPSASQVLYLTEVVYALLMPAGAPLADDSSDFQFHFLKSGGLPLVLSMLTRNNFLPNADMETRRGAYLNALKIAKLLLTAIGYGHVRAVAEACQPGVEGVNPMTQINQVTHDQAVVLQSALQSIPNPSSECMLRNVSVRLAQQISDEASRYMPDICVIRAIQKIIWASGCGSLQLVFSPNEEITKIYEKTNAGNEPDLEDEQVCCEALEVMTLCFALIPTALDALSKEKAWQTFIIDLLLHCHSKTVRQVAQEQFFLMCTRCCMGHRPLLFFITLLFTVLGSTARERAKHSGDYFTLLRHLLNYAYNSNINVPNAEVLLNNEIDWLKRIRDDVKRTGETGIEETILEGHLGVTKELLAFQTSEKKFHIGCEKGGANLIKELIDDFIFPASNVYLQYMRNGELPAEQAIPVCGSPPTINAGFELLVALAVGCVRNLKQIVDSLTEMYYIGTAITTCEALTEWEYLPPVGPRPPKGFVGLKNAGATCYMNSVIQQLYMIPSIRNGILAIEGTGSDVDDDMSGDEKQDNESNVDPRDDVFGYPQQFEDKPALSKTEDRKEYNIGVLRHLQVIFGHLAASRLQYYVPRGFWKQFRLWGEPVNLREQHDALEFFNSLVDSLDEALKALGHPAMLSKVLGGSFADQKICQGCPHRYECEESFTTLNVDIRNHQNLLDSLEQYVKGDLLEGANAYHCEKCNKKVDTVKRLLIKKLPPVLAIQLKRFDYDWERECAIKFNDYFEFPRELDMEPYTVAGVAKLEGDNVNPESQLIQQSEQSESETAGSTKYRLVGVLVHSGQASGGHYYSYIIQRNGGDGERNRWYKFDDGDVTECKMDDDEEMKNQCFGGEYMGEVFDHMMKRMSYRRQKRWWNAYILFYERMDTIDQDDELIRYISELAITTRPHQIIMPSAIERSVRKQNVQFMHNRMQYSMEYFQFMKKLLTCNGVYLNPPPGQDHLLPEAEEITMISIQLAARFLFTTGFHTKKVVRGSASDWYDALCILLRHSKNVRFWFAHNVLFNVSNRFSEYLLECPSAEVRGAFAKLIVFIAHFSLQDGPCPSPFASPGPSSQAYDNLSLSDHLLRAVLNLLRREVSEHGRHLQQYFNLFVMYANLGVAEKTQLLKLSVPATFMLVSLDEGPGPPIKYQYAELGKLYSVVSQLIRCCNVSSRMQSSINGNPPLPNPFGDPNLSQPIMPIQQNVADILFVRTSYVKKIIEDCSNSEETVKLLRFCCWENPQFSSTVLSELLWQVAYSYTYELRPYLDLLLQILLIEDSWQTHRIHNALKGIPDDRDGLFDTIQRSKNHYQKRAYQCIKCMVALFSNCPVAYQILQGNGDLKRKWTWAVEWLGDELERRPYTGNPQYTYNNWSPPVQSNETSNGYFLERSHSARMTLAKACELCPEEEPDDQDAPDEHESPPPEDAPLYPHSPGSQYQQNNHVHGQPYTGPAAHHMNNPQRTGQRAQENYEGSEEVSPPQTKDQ

O=C(CCl)N(C1=CCCCC1)C1CC1
inactive: [1] -0.0905 | [2] -0.232 | [3] 0.309 | [4] -0.0543 | [5] -0.118 | [6] -0.435 | [7] -0.351 | [8] 0.0561 | [9] -0.0863

From the supplement of paper PMC11732987, “Enantioselective OTUD7B fragment discovery through chemoproteomics screening and high-throughput optimisation” (Communications Chemistry, 2025)
